Reference: PubChem BioAssay AID1117319 (Southern Research Institute, 2015)
In all, about 260,000 compounds went through this assay and about 1,500 (0.58%) were called active. Another 5% or so got no clear call; they are omitted.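 The calls were made as follows: active = inhibition above a set limit at one or more doses, reproduced on every date tested; inconclusive = results disagree between test dates, or hit never tested in dose response; inactive = the rest.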 Not all results are given here. Entries with a potency or affinity are not part of this list.

Biological target: Virion infectivity factor (Human immunodeficiency virus type 1 group M subtype B (isolate BH10)) + Virion infectivity factor (Human immunodeficiency virus type 1 group M subtype B (isolate BRU/LAI)) + Virion infectivity factor (Human immunodeficiency virus type 1 group M subtype B (isolate PCV12)) + Virion infectivity factor (Human immunodeficiency virus type 1 group M subtype B (isolate HXB2)) + DNA dC->dU-editing enzyme APOBEC-3G (Homo sapiens) (UniProt P69720+P69721+P69722+P69723+Q9HC16)
Test: HIV-1 Vif–A3G interaction blockers – biochemical, TR-FRET, GST-Vif 1-94, biotin-A3G peptide, dose response retest, primary screen (AID 1117319);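 also: Vif residues 1-94 fused to GST binding biotinylated APOBEC3G peptide 110-148; 0% = full assay without inhibitor and 100% = GST in place of GST-Vif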
Conditions: TR-FRET GST-Vif / biotin-A3G peptide binding; active compounds read high

inhibition, inactive:
COC(=O)c1ccc(Cn2nc(C)c(Cl)c2C)o1 3.48%
Clc1cccc(CON/C=N/c2ncnc3sccc23)c1 -6.38%
CC(=O)Nc1ccccc1OCC(=O)NCCC1=CCCCC1 -8.53%
CCN(CC)c1ccc2cc(C=O)c(=O)oc2c1 24.5%
CCN(CC)c1ccc2c(C)c(Cl)c(=O)oc2c1 -11.9%
CC(C)N=C1SCC(C)(/C=N/O)S1 (centres undefined) 5.98%
O=C1[C@@H]2[C@H](Cc3ccc(O)cc3)N[C@]3(C(=O)Nc4ccccc43)[C@@H]2C(=O)N1c1ccc(F)cc1 3.97%
O=C1[C@@H]2C(Cc3ccc(O)cc3)NC3(C(=O)Nc4ccc(F)cc43)[C@@H]2C(=O)N1c1ccccc1 (some centres undefined) -9.27%
CCN=C1SC(CC(N)=O)C(=O)N1CC (centres undefined) 9.83%
Cc1nc(N2CCN(C(=O)c3ccco3)CC2)nc2c1C(=O)CC(C)C2 (centres undefined) -2.42%
COc1ccc(Cl)cc1NC(=O)c1cnccn1 3.9%
Cc1nc(N)c(C#N)c(-c2ccc3c(c2)OCO3)c1C -4.59%
Cc1c(C)n(C(=O)CSc2ncn[nH]2)c2ccccc12 -2.61%
Cc1[nH]c2ccccc2c1C(=O)CSc1nc2ccccc2[nH]1 30.3%
CC(=O)c1ccc(NC(=O)c2cnn3ccccc23)cc1 1.77%
CSc1cccc(NC(=O)c2cnn3ccccc23)c1 1.6%
COc1ccc(N2CCN(C(=O)CSc3ncn[nH]3)CC2)cc1 7.54%
COc1ccc(-n2nnnc2/C=C/Nc2cc(C(F)(F)F)ccc2OC)cc1 -7.87%
C=C(C1=CCN(S(=O)C(C)(C)C)[C@H]1CCO)c1ccccc1 (some centres undefined) -5.4%
Cc1nc2cc(-c3ccccc3)nn2c(C)c1CCC(=O)N1CCN(c2ccccc2)CC1 -3.02%
Cc1nc2nc(C)c(CCC(=O)N3CCN(c4ccccn4)CC3)c(C)n2n1 8.31%
Cc1ccc(/C=N/n2cnc3sc4c(c3c2=O)CCCC4)o1 8.22%
CCN(C(=S)Nc1cccnc1)c1ccccc1 -9.76%
CC(C)N(C(=S)Nc1cccnc1)c1ccccc1 4.04%
O=[N+]([O-])c1ccccc1N/N=C/c1ccc2c(c1)OCO2 26.8%
Cc1c(-c2ccccc2)nc2ccccc2c1C(=O)NCc1cccs1 10.6%
COc1cc(NC(=O)c2cnn3c(C)cc(C)nc23)c(OC)cc1Cl 0.24%
Cc1ccc(NC(=O)c2cc3nc(C)cc(C)n3n2)cc1 3.27%
COc1cc(C2c3c([nH]c(=O)[nH]c3=O)Nc3ccc4ccccc4c32)cc(OC)c1OC (centres undefined) 1.71%
CCC(=O)N(c1nnc(SCC(=O)Nc2sccc2C(N)=O)s1)C1CC1 4.16%
CCOC(=O)c1ccc2c(c1)C(=O)N(C1CCCCC1)C2=O 6.81%
Fc1ccc2c(c1)C1C=CCC1C(c1cc3c(cc1Br)OCO3)N2 (centres undefined) 1.91%
CCOC(=O)c1ccc2nc(C)c3c(c2c1)OC(C)C3 (centres undefined) -3.24%
O=C(O)CCC(=O)Nc1ccc(C(=O)OC2CCCCC2)cc1 9.06%
O=C(OC1CCCCC1)c1ccc(NC(=O)C2CCCCC2)cc1 2.8%
CCN(CC)C(=O)c1ccc(C)c(Br)c1 -4.6%
CCN(CC)C(=O)c1ccc(-c2ccccc2)cc1 3.81%
O=C1CN(C(=O)c2c(F)cccc2F)C(c2ccccc2)c2cc(Br)ccc2N1 (centres undefined) -0.06%
CN1CC(=O)N(CC(=O)Nc2ccc(N3CCOCC3)cc2)C1=O -19.5%
O=C1OC(Cc2ccccc2)(c2ccccc2)c2ccccc21 (centres undefined) 3.92%
CN(C(=O)Cn1nnc(-c2cccnc2)n1)C1CCCCC1 8.32%
CCOP(=O)(OCC)C(NC(=O)Nc1ccc(C)c(Cl)c1)c1ccccc1 (centres undefined) 1.69%
COc1cc(/C=N/N=C(\N)c2nonc2N)cc(OC)c1O 16.4%
CCCc1nn2c(=O)cc(O)nc2s1 3.77%
CCCNc1nc(C)c(C(C)=O)cc1C#N 29.1%
Cc1nn(C)c(Oc2cccc(C(F)(F)F)c2)c1C#N 1.09%
CNc1nc(C)c(C(=O)c2ccc(Cl)cc2)s1 -4.16%
CCC(NC(=O)c1ccccc1NC(=O)c1ccc(C)cc1)C(=O)O (centres undefined) 2.64%
Cc1ccc2c(c1)C(c1ccc(F)cc1)N(C(=O)C1CC1)CC(=O)N2 (centres undefined) -2.57%
CC(=O)c1ccc2c(c1)CCN2 9.69%
Cc1ccc2c(c1)C(c1ccccc1)N(C(=O)C(C)C)CC(=O)N2 (centres undefined) 1.62%
CC(=O)c1ccc(N2CCC(C(=O)O)CC2)cc1 6.29%
COC(=O)c1cc(=O)nc2scc(C)n12 5.72%
C=C1[C@@H](C)C2[C@H](Cc3ccccc3)NC(=O)[C@]23OC(=O)CC[C@H](O)CCC[C@H](C)C/C=C/[C@H]3[C@@H]1O (some centres undefined) 6.17%
CC(C)COP(=O)(OCC(C)C)C(O)c1ccc(N(C)C)cc1 (centres undefined) 12.4%
CC(C)OP(=O)(c1ccc(N(C)C)cc1)C(O)c1ccc(N(C)C)cc1 (centres undefined) -8.7%
O=C(O)c1ccc2c(c1)C(=O)N(c1cccc(S(=O)(=O)Nc3cccc(C(F)(F)F)c3)c1)C2=O 25.9%
CCOC(=O)C1=C(C)N=C2SC(C(=O)OC)=CC(=O)N2C1c1ccc(OC)cc1 (centres undefined) 7.8%
CCOC(=O)C1=C(C)N=C2SC(C(=O)OC)=CC(=O)N2C1c1cccc(OC)c1 (centres undefined) 0.81%
N#Cc1ccc(N2CCCNCC2)nc1 -3.01%
COc1ccc2oc(C(=O)N3CCCc4ccccc43)c(C)c2c1 0.82%
CC1CCC(NC(=O)C2CCN(c3nc4ccccc4s3)CC2)CC1 (centres undefined) 7.57%
CC1CCCCN1Cc1ccc(N)cc1 (centres undefined) -2.03%
CN(C)c1ccc(CN2CCCCCC2)cc1 8.55%
